Here are results for 13 compounds from PubChem BioAssay (NCI).

Test systems include NCI-H23 lung; NCI-H226 lung; NCI-H322M lung; HOP-62 NSCLC; NCI-H460 lung; HOP-92 NSCLC; NCI-H522 lung; A549/ATCC NSCLC; 786-0 renal; COLO 205 colon.
Common to all, as to experiment: NCI-60 one-dose screen, 48 h (100 = growth as untreated, 0 = no growth, -100 = all killed)
Holding throughout (conditions): 10 µM unless noted

About 83,000 compounds went through this panel and 20% of them were active in at least one assay; those are over-represented in the sample as a whole.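 A percent growth of 40 corresponds to 60% growth inhibition; 0 means no net growth; -100 means all cells died. Active threshold: below 10.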 Values without a mark were called inactive. The source made the active and inactive calls.

In the case of `CCOc1cc(NC(=O)c2ccccc2)c(OCC)cc1N`, the growth with NCI-H23 lung is 102%; with NCI-H226 lung, 106%; in the assay with NCI-H322M lung, 141%; in the assay on HOP-62 NSCLC it was 102%; with NCI-H460 lung, 114%; with HOP-92 NSCLC, 104%. For the same compound, the growth with NCI-H522 lung is 98.3%; with A549/ATCC NSCLC it was 115%; in the assay with 786-0 renal it was 110%; in the assay with COLO 205 colon it was 116%.

As for `Cc1cc2c(C(C)C)c(O)c(O)c(C=NCc3ccoc3)c2c(O)c1-c1c(C)cc2c(C(C)C)c(O)c(O)c(C=NCc3ccco3)c2c1O`, the growth was 23.5% with NCI-H23 lung; 72% with NCI-H226 lung; 44.5% in the assay on NCI-H322M lung; 53.3% in the assay on HOP-62 NSCLC; 25.5% with NCI-H460 lung; 21% in the assay on HOP-92 NSCLC. The growth in the assay on NCI-H522 lung is 35.4%; with A549/ATCC NSCLC it was 26.3%; in the assay on 786-0 renal it was 62.3%; in the assay with COLO 205 colon, 10.6%.

For `ClC1=C(Cl)C(Cl)=C(Cl)C1=Cc1ccccc1`, the growth with NCI-H23 lung is -58.6% (active); in the assay on NCI-H226 lung it was -73% (active); in the assay with NCI-H322M lung, -13.2% (active); in the assay on HOP-62 NSCLC, -32.7% (active); with NCI-H460 lung it was -52.6% (active); in the assay on HOP-92 NSCLC, -49.1% (active). In addition, the growth is -51.1% (active) with NCI-H522 lung, -0.255% (active) in the assay on A549/ATCC NSCLC, -90.3% (active) in the assay on 786-0 renal and -55.6% (active) in the assay on COLO 205 colon.

Take `CC(C)=CC/C=C(/C)[C@H]1CC[C@]2(C)[C@@H]1CC[C@@H]1[C@@]3(C)CC/C(=N/O)C(C)(C)[C@@H]3CC[C@]12C`: the growth is 47.5% [100 µM] in the assay with NCI-H23 lung; 59.7% [100 µM] with NCI-H226 lung; 77.3% [100 µM] in the assay with NCI-H322M lung; 74.2% [100 µM] with HOP-62 NSCLC; 40.5% [100 µM] in the assay with NCI-H460 lung; 53.1% [100 µM] with HOP-92 NSCLC. The growth in the assay with NCI-H522 lung is 21.3% [100 µM]; in the assay with A549/ATCC NSCLC it was 54.9% [100 µM]; in the assay with 786-0 renal it was 58.7% [100 µM]; with COLO 205 colon, 65.8% [100 µM].

In the case of `O=C1/C(=C\c2cn(CC(O)CN3CCCCC3)c3ccccc23)c2ccccc2N1c1c(Cl)cccc1Cl` (stereo not given), the growth with NCI-H23 lung was -47.4% (active); in the assay on NCI-H226 lung it was -73.9% (active); in the assay with NCI-H322M lung it was -90.4% (active); with HOP-62 NSCLC it was -91% (active); in the assay on NCI-H460 lung, -82.7% (active); with HOP-92 NSCLC, -87.4% (active). Moreover, the growth in the assay on NCI-H522 lung is -77.5% (active); in the assay on A549/ATCC NSCLC it was -90.4% (active); in the assay with 786-0 renal, -72.6% (active); with COLO 205 colon, -99.1% (active).

Consider `O=C(N/N=C/c1ccc([N+](=O)[O-])cc1)c1ccc(Br)o1`, for which the growth in the assay with NCI-H23 lung is 95.5%; in the assay on NCI-H226 lung, 100%; in the assay on NCI-H322M lung, 129%; in the assay with HOP-62 NSCLC, 119%; with NCI-H460 lung it was 105%; in the assay on HOP-92 NSCLC it was 101%. The growth was 88.5% in the assay on NCI-H522 lung, 92.7% with A549/ATCC NSCLC, 91.7% in the assay with 786-0 renal and 116% in the assay on COLO 205 colon.

On to `C/C=C/C1OC23CCCCC2C(C#N)(C(=N)O3)C1(C#N)C#N` (stereo not given), for which the growth was 101% in the assay with NCI-H23 lung; 103% in the assay with NCI-H226 lung; 102% with NCI-H322M lung; 103% with HOP-62 NSCLC; 101% in the assay on NCI-H460 lung; 117% with HOP-92 NSCLC. Besides, the growth with NCI-H522 lung is 74.1%; with A549/ATCC NSCLC, 104%; in the assay with 786-0 renal, 105%; with COLO 205 colon, 91.6%.

Consider `Brc1ccc2c(c1)CN(C1CCCCC1)CO2`, for which the growth is 96.9% in the assay on NCI-H23 lung; 91.3% with NCI-H226 lung; 124% in the assay on NCI-H322M lung; 100% in the assay with HOP-62 NSCLC; 102% in the assay with NCI-H460 lung; 89.3% in the assay on HOP-92 NSCLC. The growth in the assay with NCI-H522 lung was 108%; in the assay with A549/ATCC NSCLC, 110%; with 786-0 renal it was 117%; in the assay with COLO 205 colon, 116%.

With `O=C(O)c1cn(C2CC2)c2cc(N3CCN(Cc4c(O)ccc5ccccc45)CC3)c(F)cc2c1=O`, the growth in the assay with NCI-H23 lung was 21.9%; in the assay with NCI-H226 lung, 6.89% (active); in the assay with NCI-H322M lung, 22%; in the assay with HOP-62 NSCLC, -41.1% (active); with NCI-H460 lung, 5.64% (active); in the assay on HOP-92 NSCLC it was -8.22% (active). Also, the growth in the assay with NCI-H522 lung was 19.7%; with A549/ATCC NSCLC, -21.9% (active); with 786-0 renal, 29.5%; with COLO 205 colon, 27.1%.

For `COCCCNc1nc(NC(=O)c2cc(OC)cc(OC)c2)cc(-c2cccnc2)n1`, the growth with NCI-H23 lung is 98.6%; in the assay with NCI-H226 lung, 96.5%; in the assay with NCI-H322M lung, 92.8%; in the assay with HOP-62 NSCLC, 91.3%; in the assay on NCI-H460 lung it was 95.2%; in the assay on HOP-92 NSCLC, 52.6%. In addition, the growth was 76.5% in the assay on NCI-H522 lung, 91.2% in the assay with A549/ATCC NSCLC, 83.3% in the assay on 786-0 renal and 109% with COLO 205 colon.

With `CC(C)C1=NOC(=O)C1=Cc1cn(-c2ccco2)nc1-c1ccccc1`, the growth in the assay on NCI-H23 lung is 96.6%; in the assay with NCI-H226 lung, 102%; with NCI-H322M lung, 102%; in the assay with HOP-62 NSCLC it was 79.1%; in the assay on NCI-H460 lung, 93.8%; with HOP-92 NSCLC, 94.1%. The growth in the assay with NCI-H522 lung was 84.8%; in the assay with A549/ATCC NSCLC, 99.2%; in the assay with 786-0 renal it was 89.1%; with COLO 205 colon, 103%.

`O=C1/C(=C/c2cccc(OCc3ccccc3)c2)Oc2cc(OCCN3CCCCC3)ccc21`: the growth with NCI-H23 lung is 86.4%; in the assay with NCI-H226 lung it was 100%; in the assay with NCI-H322M lung it was 75.4%; in the assay with HOP-62 NSCLC, 89.4%; in the assay with NCI-H460 lung, 83.3%; with HOP-92 NSCLC, 46.9%. For the same compound, the growth in the assay on NCI-H522 lung is 106%; with A549/ATCC NSCLC, 79.5%; in the assay with 786-0 renal it was 67.7%; with COLO 205 colon, 93.8%.

With `O=C1CC(c2ccccc2)Cc2nc3ccc(Cl)cc3cc21` (stereo not given), the growth with NCI-H23 lung was 36.4%; in the assay on NCI-H226 lung, 20.8%; in the assay on NCI-H322M lung, 39.8%; in the assay on HOP-62 NSCLC it was 35.9%; in the assay with NCI-H460 lung it was 3.33% (active); in the assay with HOP-92 NSCLC it was 39.3%. Further, the growth was 3.02% (active) in the assay with NCI-H522 lung, 23.3% in the assay with A549/ATCC NSCLC, 37.6% with 786-0 renal and -31.7% (active) in the assay with COLO 205 colon.
